Rows were chosen to be rich in hits. Some 11% of all compounds tested hit in one or more screens of this group.
HEK293 tox = kills HEK 293 cells | HEK 293 viability, ATP luminescence (CellTiter-Glo), 48-72 h | Potency, µM (top dose mostly 115 µM), for the others: at the highest dose activity change, negative = cytotoxicity, hits mostly inhibitors | 6.6% of 94,000 active; also: nearly all actives have a fitted effect of over 60% in size
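qHTS cytotoxicity; HEK 293, 250 cells/well; compound pinned; 48 or 72 hr, 37 degree Celsius, 5% CO2, 95% humidity; CellTiter-Glo, 10 min RT; luminescence (ATP).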
Luciferase inh = blocks purified firefly luciferase enzyme activity | AID 1347043 | purified P. pyralis luciferase, luminescence, biochemical | 2.5% of 76,000 active | Potency, µM (top dose mostly 115 µM), usual class: inhibitors; also: nearly all actives have a fitted effect of over 65% in size
Target sequence (P08659 whole entry, looked up): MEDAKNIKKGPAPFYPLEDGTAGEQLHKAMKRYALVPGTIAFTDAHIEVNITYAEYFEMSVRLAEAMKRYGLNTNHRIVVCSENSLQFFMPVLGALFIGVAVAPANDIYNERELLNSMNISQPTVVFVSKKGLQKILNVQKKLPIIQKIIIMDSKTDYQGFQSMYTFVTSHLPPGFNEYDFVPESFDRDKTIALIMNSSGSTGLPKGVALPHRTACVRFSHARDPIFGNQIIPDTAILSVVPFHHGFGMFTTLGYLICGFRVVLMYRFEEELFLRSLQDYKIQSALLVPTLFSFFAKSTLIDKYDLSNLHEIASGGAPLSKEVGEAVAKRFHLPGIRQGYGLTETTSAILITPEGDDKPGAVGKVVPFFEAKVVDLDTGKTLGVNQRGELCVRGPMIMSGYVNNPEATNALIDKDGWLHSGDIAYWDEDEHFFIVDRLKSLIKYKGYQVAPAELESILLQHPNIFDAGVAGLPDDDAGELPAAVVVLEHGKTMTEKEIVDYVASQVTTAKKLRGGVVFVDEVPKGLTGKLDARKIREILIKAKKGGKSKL
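Biochemical qHTS: compound (6-point titration) added to 10uM D-luciferin plus 10uM ATP in Tris acetate pH 7.5 buffer with Mg, Tween-20 and BSA, then purified enzyme at 10nM; light output imaged.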
hNpr1 antagonist = blocks ANP-stimulated signaling of human Npr1 receptor. HEK293 hNpr1 GloSensor cGMP, ANP-stimulated luminescence. Potency, µM (top dose mostly 46.3 µM), for inactives: at the highest dose activity change, negative = inhibition, actives largely listed as inhibitors. 1.6% of 76,000 active; calls by dose curve; also: nearly all actives have a fitted effect of over 60% in size
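HEK293 cells stably expressing human Npr1 and cGMP GloSensor pGS-40F, loaded 2 h with 2% GloSensor reagent, given compound 30 min at room temperature. Luminescence read before and 20 min after 0.1 nM hNppA.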
3T3 cytotox = cytotoxic compounds in NIH 3T3 cells | NIH 3T3 viability, CellTiter-Glo ATP luminescence, 48-72 h | Potency, µM (titrated, usually from 96.7 µM), for the others: top-dose activity change, negative = cytotoxicity, most hits filed as inhibitors | 4.3% of 94,000 active; also: nearly all actives have a fitted effect of over 55% in size
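Viability of NIH 3T3 cells after 48 or 72 hr compound treatment at 37 °C was assessed by CellTiter-Glo, with luminescence imaged following a 10 min room-temperature step.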
Numbers without * were called inactive; i = inactive; ? = inconclusive; . = no result shown; ! = not confirmed by another sample; [ ] = remark or other dose. Unless noted, calls follow the shape of the dose curve; as a rule, active = well fitted curve in the direction sought with a large enough effect; inconclusive = small, poorly fitted or top-dose-only effect, or another doubt; inactive = no such curve, though single readings can be large; an effect the other way counts as inactive or inconclusive. % is scaled to controls: 0 for no effect and ±100 for the full control effect; potency is read from the fitted curve at half-maximal effect.

SMILES	HEK293 tox	Luciferase inh	hNpr1 antagonist	3T3 cytotox
O=C1COc2ccc(-c3ccsc3)nc2CN1Cc1ccccc1	100µM*	i	-25%[70.6 µM]	?
Cc1ccnc(N2CCN(C3CCC4(CCNCC4)CC3)CC2)c1	45µM*	i	0%	?
CN1Cc2c(cc(N3CCOCC3)nc2-c2cnn(C)c2)C1=O	?	i	8%[70.6 µM]	25µM*
O=C(NCc1ccc(Cl)cc1)c1c(OCC2CC2)cc(=O)n2c1CCOCC2	-22%	.	.	-32%
O=C(c1cccc(Cl)c1)N1CCC(C(=O)N2CCCC(c3nc4ncccc4[nH]3)C2)CC1 (centres undefined)	-2%	.	.	?
c1ccc(CN2CC(CNc3cccnc3)C3(C2)CN(c2ccccc2)C3)cc1 (centres undefined)	?	i	-4%[70.6 µM]	50µM*
COc1ccc(C(=O)N2CCc3nc(-c4ccccc4)nc(-c4ccc(OC)cc4)c3C2)cc1	?	i	2%	-32%
CC(C)n1cc(CN2CCC(Oc3ccc(C(=O)NC4CCCC4)cc3Cl)CC2)cn1	?	i	3%	40µM*
Cn1ccc2c(C(=O)NCc3cccnc3)nc(-c3cccc(O)c3)cc21	?	i	-21%[70.6 µM]	?
CN1c2cc(C(=O)NCc3cccs3)ccc2C(=O)N2CCCCC21 (centres undefined)	?	25µM*	-2%	-21%
CN1C(=O)CCC2(CNC(=O)CCc3ccccc3)CCC=C12 (centres undefined)	i	.	.	-10%
COc1ccc(-c2noc([C@@H]3C[C@H](NCc4ccc(F)cc4)CN3C)n2)cc1	100µM*	63µM*	-6%[70.6 µM]	?
C#CCNC(=O)c1nc(-c2cccc(F)c2)c2cnccn12	63µM*!	i	-27%[70.6 µM]	?
COc1ccc(CC(=O)NC2CCCc3c2[nH]c2ccccc32)cc1OC (centres undefined)	35µM*	i	?	?
COc1ccc2[nH]c3c(c2c1)CCNC31CCN(C(=O)C2CC=CC2)CC1	45µM*	i	4%	-20%
COc1ccc(C(=O)N2CCCC(n3cc(-c4nc(-c5ccccc5)no4)nn3)C2)cc1 (centres undefined)	28µM*	?	?	?
Cn1ncc2c(C(=O)NC3CCCCCC3)cc(C(C)(C)C)nc21	35µM*	.	.	?
C[C@]1(CO)[C@H]2Cc3sc(NC(=O)c4ccc(F)cc4)nc3[C@@H](CC(=O)NC3CCCCC3)[C@]2(C)CC[C@H]1O	?	i	-1%	?
Cc1nc(-c2ccc(F)cc2)n(Cc2ccc(F)cc2F)c(=O)c1CCO	?	i	-1%	?
CC(C)C[C@@H]1N[C@H](C(=O)NCc2ccccc2)Cc2c[nH]c3cccc1c23	35µM*	i	-18%[70.6 µM]	32µM*
Cc1cn2nc(C(=O)N3CCC(C)CC3)cc2c(N(C)Cc2ccccc2)n1	?	i	17%	35µM*
COc1cccc(-c2ccc(C(=O)NCCNC(=O)c3ccc(Cl)cc3)cc2)c1	-9%	.	.	i
O=C(Nc1cccc(F)c1)N1Cc2[nH]cnc2C[C@H]1c1nc(-c2ccccc2)no1	71µM*	i	-19%[70.6 µM]	?
O=C(Nc1ccc2ncnc(N3CCCC3)c2c1)c1cccc(Br)c1	18µM*	i	-29%	14µM*
COc1cccc(-c2ccccc2NC(=O)C2CCN(Cc3ccccc3F)CC2)c1	?	i	?	45µM*
SMILES	HEK293 tox	Luciferase inh	hNpr1 antagonist	3T3 cytotox
CCc1cc(=O)n(CC(=O)Nc2ccccc2OC)c(-c2ccccc2)n1	?	i	-9%	?
COCCN(Cc1nccs1)C(=O)c1cnc(-c2ccccn2)[nH]c1=O	40µM*	i	3%	?
CC(C)(C)c1ccc(-c2cc(C[C@H]3CNCC[C@H]3CC(=O)N3CCC(n4c(=O)[nH]c5ccccc54)CC3)no2)cc1	22µM*	i	-1%	25µM*
COc1cccc(-c2ccc(C(=O)N3CCC(N[S+](=O)([O-])c4cccc(C(F)(F)F)c4)CC3)cc2)c1	11µM*	.	.	?
O=C(c1cccc(OC(F)(F)F)c1)N1CCN(c2cc(-c3ccc(F)cc3)[nH]n2)CC1	?	i	?	35µM*
O=C1N[C@H](CCC(=O)N2CCN(CCc3ccncc3)CC2)C(=O)Nc2ccccc21	6%	i	-3%	i
CCc1cccc(Nc2nc(-c3ccc(OC)c(OC)c3)no2)c1	?	?	-14%	?
COC(=O)[C@@H]1Cc2c([nH]c3ccccc23)[C@H]2C[C@@H](NCCNC(C)=O)C[C@@H](c3ccccc3F)N21	?	?	-5%	79µM*
CC1(COc2cccnc2)COc2ccc(C(=O)Nc3ccc4[nH]ccc4c3)cc2N1 (centres undefined)	?	40µM*	-13%[70.6 µM]	89µM*
COc1cc(F)ccc1-c1nccc2c(=O)cc(N(C)C3CCOCC3)oc12	-32%[172 µM]	i	6%[70.6 µM]	?
COc1ccc(Nc2ccnc(N3CCCC(C(=O)NCc4cccc(OC)c4)C3)n2)cc1 (centres undefined)	25µM*	.	.	35µM*
O=C(Nc1ccccc1F)N1CC2CCC(C1)N2Cc1ccc(-c2cccs2)cc1	i	.	.	i
COc1ccc2[nH]c(C[C@@H]3C[C@@H](C(C)C)[C@H](CNCc4cccnc4)C=C3C)nc2n1	63µM*	i	-16%[70.6 µM]	89µM*
CCc1nc(-c2c3n(c(=O)n(CC(=O)NCc4ccc(C)cc4)c2=O)CCCC3)no1	-3%	i	6%	-4%
COCCn1c(=O)c(C(=O)N2CCN([S+](=O)([O-])c3c(C)noc3C)CC2)nc2cccnc21	i	.	.	-12%
O=C(c1ccco1)N1CCC(OC2CCN(Cc3ccccc3)CC2)CC1	-4%	i	6%	-11%
O=C(NC[C@H]1O[C@H](Cc2cc(-c3ccccc3)on2)CC[C@@H]1O)c1ccccc1F	?	i	2%[70.6 µM]	-28%[174 µM]
Cc1ccc(-c2noc([C@@H]3C[C@@H](O)CN3Cc3ccc(S(C)(=O)=O)cc3)n2)cc1F	?	71µM*	2%[70.6 µM]	?
O=C(Cc1ccc(F)cc1)N1CCN(c2nccc(Nc3ccccc3Cl)n2)CC1	40µM*	.	.	28µM*
CC1(Cc2ccc3c(c2)OCO3)CCCN(C(=O)c2ccccc2-n2cncn2)C1 (centres undefined)	?	i	-19%	?
COc1cc(F)cc(-c2ncc3c(n2)OCCN(c2cccc(C(F)(F)F)c2)C3=O)c1	-14%[172 µM]	3.2µM*	-9%[70.6 µM]	?
CCOC(=O)C(C)Oc1cccn2c(=O)c(-c3cc(C)n(-c4ccc(Cl)cc4)n3)c(C)nc12 (centres undefined)	?	i	-12%	-13%
CC(=O)N[C@H]1C[C@@H](c2nc(-c3ccc4c(c3)OCO4)no2)N(C)C1	-14%[172 µM]	i	1%[70.6 µM]	-23%[174 µM]
Cc1noc(-c2nnn3c2COC(c2ccc(F)cc2)C3)n1 (centres undefined)	2%	i	-3%	-4%
CNC(=O)[C@@H]1CN(C(=O)c2ncoc2-c2cccc(C)c2)C[C@H]1CO	-5%	i	7%	-9%
COc1ccc(CNCc2ccc(C)s2)cc1OCC(O)CN1CCCCC1 (centres undefined)	79µM*	i	-4%	?
CCn1cc(-c2ccncc2)cc1C(=O)NCc1cccc(OC)c1	?	i	-13%	?
